From PubChem
Rows were chosen to be rich in hits. Some 7.2% of all compounds tested hit in one or more screens of this group.
Mot1-301 SUMO: blocks SUMOylation pathway, rescuing yeast Mot1-301 growth. S. cerevisiae Mot1-301 growth rescue, ATP luminescence, 38.5C; percent above DMSO median, 100 means doubled. growth rescue, % at 18.8 µM. 320,000 compounds, 1% hits. AID 2716;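 active = every valid replicate shows activation above 250% relative to neutral control wells; inactive = the rest, any valid replicate at or below 250%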
Bfl-1 A1 inh: inhibitors of the anti-apoptotic protein A1, read as caspase activation; MEF A1-2A-BIM cells, Caspase-Glo 3/7 luminescence, 3 h; percent of clofoctol response, vehicle zero; caspase activation, % (concentration not given with the values); 330,000 compounds, 0.066% hits;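 active = over half of replicate activation scores above 10%, or exactly half above 10 with the replicate mean above 10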
VLA-4 inh: inhibition in a human VLA-4 binding assay. P13612. VLA-4 expressing cells, ligand binding flow cytometry. inhibition, % (about 7 µM as worked out from the volumes in the protocol). 330,000 compounds, 0.2% hits; in the data active = inhibition above about 50%
Efflux pump mplx: inhibitors of Candida antifungal efflux pumps expressed in yeast. S. cerevisiae Candida pump triplex, Nile Red efflux. inhibition, % at 10 µM. 330,000 compounds, 0.44% hits;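 active = plate passing quality check with inhibition over a set limit, or well fluorescence over plate mean plus 4 SD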;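 note: Nile Red retained in pooled yeast measured as flow cytometry median fluorescence; higher means more Nile Red kept so more efflux inhibition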
AHR activator: activators of human aryl hydrocarbon receptor; P35869; AHR-responsive luciferase reporter cells, luminescence; activation, % at 5 µM; 320,000 compounds, 2.5% hits; AID 2796; in the data active = activation above about 47%
ALR inh: inhibitors of human sulfhydryl oxidase ALR. AID 485317. inhibition, % (test concentration not listed). purified ALR, DTT oxidation, H2O2 HRP-luminol luminescence. P55789. 290,000 compounds, 3.8% hits;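 active = mean replicate inhibition above about 79%, with every replicate also reaching it, limit read from the data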
Cmpd fluor yeast: compound fluorescence in yeast efflux pump counter-screen. shares compounds with Efflux pump mplx. S. cerevisiae AD/pABC3, flow cytometry. fluorescence ratio to DMSO, % at 10 µM. 1,700 compounds, 4% hits. AID 588517;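 active = fluorescence ratio to DMSO above its plate's cutoff, the plate mean ratio plus 5 SD, cut at about 210% in these data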;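 note: unstained yeast with no Nile Red so the signal is compound autofluorescence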
CaMdr1 efflux inh: blocks the Candida albicans Mdr1 efflux pump in yeast; inhibition, % at 10 µM; 1,700 compounds, 1% hits; shares compounds with Efflux pump mplx; S. cerevisiae AD/CaMDR1, Nile Red efflux, flow cytometry; in the data active = inhibition above about 26%;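 note: higher means more Nile Red retained so more efflux inhibition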
Cdr2 pump inh: Candida Cdr2 efflux pump inhibition; 1,700 compounds, 4% hits; S. cerevisiae AD/CaCDR2, Nile Red retention, flow cytometry; Nile Red retention ratio vs DMSO, % at 10 µM; shares compounds with Efflux pump mplx; AID 588520; in the data active = Nile Red retention ratio vs DMSO above about 190%;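 note: higher ratio means more blocking of Cdr2 efflux of the dye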
Cdr1 pump inh: Candida Cdr1 efflux pump inhibition. shares compounds with Efflux pump mplx. 1,700 compounds, 1% hits. S. cerevisiae AD/CaCDR1, Nile Red efflux, flow cytometry. inhibition, % at 10 µM;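 active = inhibition above the screen-wide mean plus twice its standard deviation, cut at about 32% in these data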
Numbers stand for hits; i = inactive; ? = inconclusive; nt = no result given; + = active, no number.

SMILES	Mot1-301 SUMO	Bfl-1 A1 inh	VLA-4 inh	Efflux pump mplx	AHR activator	ALR inh	Cmpd fluor yeast	CaMdr1 efflux inh	Cdr2 pump inh	Cdr1 pump inh
CCCc1c(C(=O)N/N=C/c2c(OC)ccc3ccccc23)nnn1-c1nonc1N	i	i	i	i	i	i	i	i	i	i
CC(=O)N(Cc1cccs1)Cc1cc2ccc(C)c(C)c2nc1Cl	nt	i	i	i	i	i	nt	nt	nt	nt
O=C1CCN(CCc2ccccc2)CCN1[C@H](CO)Cc1ccccc1	i	i	i	i	i	i	nt	nt	nt	nt
COc1cc(NCC(=O)Nc2cccc(S(=O)(=O)N3CCCCC3)c2)cc(OC)c1OC	i	i	i	i	i	i	nt	nt	nt	nt
CN(C)c1cccc(C(=O)N2CCCC(CCC(=O)N3CCN(c4ccccn4)CC3)C2)c1 (centres undefined)	i	i	i	i	i	i	nt	nt	nt	nt
COc1cc(OC)cc(C(=O)Nc2ccc(NC(=O)c3ccco3)c(C)c2)c1	i	i	i	i	i	nt	nt	nt	nt	nt
Nc1nonc1-n1nnc(C(=O)N/N=C/c2ccccc2)c1CSc1ccccc1	i	i	i	i	i	i	i	i	i	i
CN(C)c1ccc(/C=C/c2cc[n+](C)cc2)cc1	i	i	i	130	i	99	+	+	488	+
NC(=O)c1nc(-c2cccs2)nc2c1[nH]c(=O)n2-c1ccc(F)cc1	i	i	i	i	i	i	i	i	i	i
CCOc1ccc(-c2c(C(=O)N/N=C/c3ccc(O)cc3)nnn2-c2nonc2N)cc1	i	i	i	i	i	nt	i	i	i	i
CN(C)CCNS(=O)(=O)c1ccc(N2CCN(c3ccc(F)cc3)CC2)c([N+](=O)[O-])c1	i	i	i	11.4	i	?	i	i	i	i
CCN(C(=O)COC(=O)c1cc([N+](=O)[O-])ccc1N1CCCCC1)C1CCS(=O)(=O)C1 (centres undefined)	i	i	i	i	i	i	nt	nt	nt	nt
Cn1cc([N+](=O)[O-])c(C(=O)Nc2sc3c(c2C#N)CCC3)n1	i	i	i	i	i	i	i	i	i	i
CCOc1cc(/C=N\Nc2ncc(F)c(N3CCOCC3)n2)ccc1Oc1nc(Cl)ncc1F	i	i	i	i	i	i	nt	nt	nt	nt
O=C(O)CCC(=O)Nc1ccc(/C=C/C(=O)C2CC2)cc1	i	i	i	i	i	i	nt	nt	nt	nt
Cc1c(/C=N/NC(=O)c2cc(Br)ccc2O)c(=O)n(C)c(=O)n1C	i	i	i	0.5	i	i	i	i	i	i
CC[n+]1ccc(/C=C/c2c[nH]c3ccccc23)cc1	i	i	i	2.3	i	i	i	i	i	i
Cc1cc(C)cc(N2C(=O)CSC2c2cccs2)c1 (centres undefined)	i	i	i	i	i	i	nt	nt	nt	nt
O=C1C=CC(=O)N1c1cccc(-c2ccccc2)c1	i	13	i	2.6	i	nt	i	i	i	i
O=C(CSc1nc2cc(Cl)ccc2s1)c1cc2ccccc2o1	i	i	nt	i	i	i	nt	nt	nt	nt
COc1ccc(-c2ccc(-c3noc(-c4ccccc4OC)n3)c(OC)n2)cc1	i	i	i	0.5	i	i	i	i	i	i
COC(=O)CCC(=O)OC1(C)C(=O)C=C2C=C(C3CC3)N(Cc3ccc(OC)cc3)C=C2C1=O (centres undefined)	i	i	i	i	i	nt	nt	nt	nt	nt
CCc1nnc(NC(=O)COc2ccc3ccccc3c2)s1	i	i	i	i	i	i	i	i	i	i
C/C(=N\NC(=O)c1nnn(-c2nonc2N)c1COc1ccc(F)cc1)c1ccc(Cl)cc1	i	i	i	i	i	nt	i	i	i	i
Cc1ccccc1NC(=S)NCCO	i	i	i	i	i	i	nt	nt	nt	nt
